# Assay results from the supplement of paper PMC6555819.
# Key:
# Test in all cases: PBM binding z-score (relative to random genomic background probes); higher = stronger binding; sequences stand for … in GC…GCGATTGACAGCGTAGAATGAAGG
# [1] = tested on: FXR:RXRa (NR concentration 270 nM, RXRa partner concentration 90 nM)
# Procedure, shortened: (§1)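 Binding z-scores take random background probes as their reference. They come from custom Agilent 4×180K protein-binding microarrays incubated 1 h with ligand-free nuclear receptor dimers, with antibodies against each partner (one per run) detecting binding. Scanned fluorescence was regression-normalized.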
# [2] = tested on: LXRa:RXRa (NR concentration 270 nM, RXRa partner concentration 90 nM)
# Procedure, shortened: as §1
# [3] = tested on: LXRa homodimer (NR concentration 270 nM)
# Procedure, shortened: as §1
# [4] = tested on: LXRb:RXRa (NR concentration 270 nM, RXRa partner concentration 90 nM)
# Procedure, shortened: as §1
# [5] = tested on: LXRb homodimer (NR concentration 270 nM)
# Procedure, shortened: as §1
# [6] = tested on: PPARa:RXRa (NR concentration 270 nM, RXRa partner concentration 90 nM)
# Procedure, shortened: as §1
# [7] = tested on: PPARg:RXRa (NR concentration 180 nM, RXRa partner concentration 90 nM)
# Procedure, shortened: as §1
# [8] = tested on: PPARg:RXRa 270nM:90nM, anti-RXR (NR concentration 270 nM, RXRa partner concentration 90 nM)
# Procedure, shortened: as §1
# [9] = tested on: PPARg:RXRa 30nM:10nM, anti-RXR (NR concentration 30 nM, RXRa partner concentration 10 nM)
# Procedure, shortened: as §1
# [10] = tested on: PPARg:RXRa 90nM:30nM, anti-RXR (NR concentration 90 nM, RXRa partner concentration 30 nM)
# Procedure, shortened: as §1
# [11] = tested on: PPARg:RXRa DBDmut IVT, anti-RXR (DBD mutation: RXRa K156A/R161A, NR concentration 270 nM, RXRa partner concentration 90 nM)
# Procedure, shortened: as §1
# [12] = tested on: PPARg:RXRa IVT, anti-PPARg (NR concentration 270 nM, RXRa partner concentration 90 nM)
# Procedure, shortened: as §1
# [13] = tested on: PPARg DBDmut:RXRa IVT, anti-PPARg (DBD mutation: PPARg1 K132A/R137A, NR concentration 270 nM, RXRa partner concentration 90 nM)
# Procedure, shortened: as §1
# [14] = tested on: PPARg DBDmut IVT, anti-PPARg (DBD mutation: PPARg1 K132A/R137A, NR concentration 270 nM)
# Procedure, shortened: as §1
# [15] = tested on: PPARg homodimer (NR concentration 180 nM)
# Procedure, shortened: as §1
# [16] = tested on: PXR:RXRa (NR concentration 270 nM, RXRa partner concentration 90 nM)
# Procedure, shortened: as §1
# [17] = tested on: PXR homodimer (NR concentration 270 nM)
# Procedure, shortened: as §1
# [18] = tested on: RARa:RXR (NR concentration 270 nM, RXRa partner concentration 90 nM)
# Procedure, shortened: as §1
# [19] = tested on: RARa homodimer (NR concentration 270 nM)
# Procedure, shortened: as §1
# [20] = tested on: RARb:RXRa (NR concentration 270 nM, RXRa partner concentration 90 nM)
# Procedure, shortened: as §1
Sequence,PBM binding z-score [1],PBM binding z-score [2],PBM binding z-score [3],PBM binding z-score [4],PBM binding z-score [5],PBM binding z-score [6],PBM binding z-score [7],PBM binding z-score [8],PBM binding z-score [9],PBM binding z-score [10],PBM binding z-score [11],PBM binding z-score [12],PBM binding z-score [13],PBM binding z-score [14],PBM binding z-score [15],PBM binding z-score [16],PBM binding z-score [17],PBM binding z-score [18],PBM binding z-score [19],PBM binding z-score [20]
AGAATGAGGTTATTAAGATCAGGGATTTGCGGTC,1.64,1.59,0.335,1.29,0.376,2.39,1.5,1.92,0.623,1.21,3.56,2.51,1.03,0.211,0.911,1.23,0.655,1.64,0.863,1.37
CGAACTAGGTGATCCAGGACAGTGAATACATTGA,-0.144,-0.403,-0.0294,-0.189,-0.452,1.76,2.3,1.72,0.625,1.09,5.95,5.54,1.12,0.847,0.425,-0.38,0.369,0.202,0.271,0.0644
TCATATAGGTAAGTGCTAGGTGAAAGTCCGATCT,0.366,0.752,0.094,0.207,0.122,0.896,0.556,2.06,3.39,2.49,3.42,2.48,0.55,0.697,0.802,0.193,0.147,0.223,1.04,0.4
CAGACTAGGTCACAGAGGTCAAAGTCCGTGCGTA,6.87,6.52,6.79,6.23,1.62,6.22,8.66,7.43,5.05,7.36,7.57,8,2.36,0.704,4.93,6.65,11.5,7.28,2.93,5.07
AGAACGAGTGCAATGAGTTGATAGCACGGGTGGC,-0.597,-0.443,-0.783,-0.585,-1.04,-0.17,0.712,-0.327,-0.239,-0.508,-0.425,-0.173,-0.0779,-0.15,-0.623,1.9,7.51,-0.248,-1.04,0.212
ATCTCTAGGTAAAAATTCAGTGAATCCCGAGGAT,0.0972,-0.215,-0.0718,-0.277,0.956,0.272,0.62,1.34,0.671,1.1,1.24,1.17,1.27,1.13,0.243,-0.0506,-0.317,-0.0791,0.766,0.165
